From PubChem BioAssay (NCI)
Compounds without any hit were thinned out: in the full panel of roughly 79,000, 15% have a hit. Calls of active or inactive are those of the source. No stated cut-off is given here; in the data, active means growth inhibition above about 70%; inactive means the rest.

Key:
[1] = NCI Yeast Anticancer Drug Screen. Data for the rad52 strain (AID 147);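 further: 0% = growth of vehicle-treated control cultures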; settings: S. cerevisiae rad52 mutant growth inhibition, active compounds read high
How it was run: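 Growth of repair-deficient yeast cells was compared between compound-treated and vehicle-treated cultures to give percent inhibition.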

[2] = NCI Yeast Anticancer Drug Screen. Data for the wt1 strain (AID 149);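 further: 0% = growth of vehicle-treated wt1 cultures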; settings: S. cerevisiae wt1 strain (SPY 50644) growth inhibition, active compounds read high
How it was run: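 Yeast wt1 strain exposed to compounds; growth inhibition measured relative to vehicle-treated controls.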

[3] = NCI Yeast Anticancer Drug Screen. Data for the rad50EPP+ strain (AID 151);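 further: 0% = growth of vehicle-treated control cultures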; settings: S. cerevisiae rad50 mutant strain, active compounds read high
How it was run: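 Measured: growth inhibition of rad50EPP+ yeast. Reference: vehicle-treated controls. Screen uses strains with defined genetic alterations in DNA damage repair or cell cycle control.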

[4] = NCI Yeast Anticancer Drug Screen. Data for the mgt1 strain (AID 153); settings: S. cerevisiae mgt1 mutant growth inhibition, active compounds read high
How it was run: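 Compounds were applied to mgt1 mutant yeast, and growth was then compared against vehicle-treated control cultures to give percent inhibition.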

[5] = NCI Yeast Anticancer Drug Screen. Data for the rad50 strain (AID 155);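 further: 0% = growth of vehicle-only cultures of the same strain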; settings: S. cerevisiae rad50 strain growth inhibition, active compounds read high
How it was run: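 Yeast carrying a defined DNA repair defect were exposed to test compounds, and growth was compared with vehicle-treated controls to give percent inhibition.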

[6] = NCI Yeast Anticancer Drug Screen. Data for the mec2-1 strain (AID 157); settings: S. cerevisiae mec2-1 strain, active compounds read high
How it was run: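 Compounds were applied to mec2-1 yeast cells. Their growth was then compared with that of vehicle-treated cultures to give growth inhibition.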

[7] = NCI Yeast Anticancer Drug Screen. Data for the rad14 strain (AID 159);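 further: 0% = growth of vehicle-treated control cultures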; settings: S. cerevisiae rad14 strain growth inhibition, active compounds read high
How it was run: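 Yeast cells carrying a defined DNA-repair defect were exposed to compounds, and growth inhibition was calculated relative to vehicle-treated control cultures.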

[8] = NCI Yeast Anticancer Drug Screen. Data for the sgs1 mgt1 strain (AID 161);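 further: 0% = growth of cultures given vehicle only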; settings: S. cerevisiae sgs1 mgt1 strain, active compounds read high
How it was run: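 This yeast growth screen uses a strain with defined DNA-repair lesions; compound-treated growth is compared with vehicle-treated growth.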

[9] = NCI Yeast Anticancer Drug Screen. Data for the CLN2oe strain (AID 163);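 further: 0% = growth of vehicle-only control cultures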; settings: S. cerevisiae CLN2oe strain, active compounds read high
How it was run: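 Cells of an engineered yeast line with disturbed cell-cycle regulation are treated with compound. Inhibition of growth is then calculated relative to the vehicle-treated reference.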

[10] = NCI Yeast Anticancer Drug Screen. Data for the cln2 rad14 strain (AID 165);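 further: 0% = growth equal to vehicle treated cultures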; settings: S. cerevisiae cln2 rad14 strain, active compounds read high
How it was run: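 Strain: cln2 rad14 yeast, altered in cell cycle control and DNA damage repair. Read-out: growth inhibition vs vehicle.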

[11] = NCI Yeast Anticancer Drug Screen. Data for the bub3 strain (AID 167); settings: S. cerevisiae bub3 mutant strain, active compounds read high
How it was run: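 Compounds were applied to a genetically altered yeast strain carrying a cell-cycle control defect. Growth inhibition was scored against vehicle-treated controls.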

[12] = NCI Yeast Anticancer Drug Screen. Data for the wt2 strain (AID 169);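 further: 0% = growth of vehicle-treated yeast cultures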; settings: S. cerevisiae wt2 strain growth inhibition, active compounds read high
How it was run: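 Growth of compound-treated yeast is measured and expressed as inhibition relative to vehicle-only controls.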

[13] = NCI Yeast Anticancer Drug Screen. Data for the mlh1 strain (AID 171);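 further: 0% = growth of vehicle-treated control cultures of the same strain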; settings: S. cerevisiae mlh1 strain growth inhibition, active compounds read high
How it was run: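 Test agents were incubated with yeast bearing a defined DNA damage repair or cell cycle control alteration; values are growth inhibition normalised to vehicle-treated cultures.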

[14] = NCI Yeast Anticancer Drug Screen. Data for the mlh1 rad18 strain (AID 175); settings: S. cerevisiae mlh1 rad18 strain growth inhibition, active compounds read high
How it was run: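 A repair-deficient yeast strain is exposed to test compound, and growth is scored relative to vehicle-treated controls.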

[15] = NCI Yeast Anticancer Drug Screen. Data for the rad18 strain (AID 177); settings: S. cerevisiae rad18 mutant growth inhibition, active compounds read high
How it was run: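 DNA-repair-defective yeast; compound treatment; growth inhibition scored against vehicle.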

[16] = at 5.0 µM (retest, dose inferred, filed as 0.5)
[17] = at 50.0 µM (retest, dose inferred, filed as 5.0)

Measured: growth inhibition

Nc1ccc(/C=C/c2ccc3cccnc3c2)cc1
inactive: [1]; at 1.2 µM -3% | [1]; at 3.7 µM -3% | [1]; at 11.0 µM -1% | [1]; at 33.0 µM 11% | [1]; at 100.0 µM 29% | [2]; at 1.2 µM 0% | [2]; at 3.7 µM -1% | [2]; at 11.0 µM -3% | [2]; at 33.0 µM -4% | [2]; at 100.0 µM -7% | [3]; at 1.2 µM -2% | [3]; at 3.7 µM 1% | [3]; at 11.0 µM 8% | [3]; at 33.0 µM 34% | [3]; at 100.0 µM 41% | [4]; at 1.2 µM 0% | [4]; at 3.7 µM 1% | [4]; at 11.0 µM -3% | [4]; at 33.0 µM -3% | [4]; at 100.0 µM 22% | [5]; at 1.2 µM 5% | [5]; at 3.7 µM 29% | [5]; [16] 5% | [5]; at 11.0 µM 23% | [5]; at 33.0 µM 14% | [5]; [17] 28% | [5]; at 50.0 µM 10.8% | [5]; at 100.0 µM 29% | [6]; at 1.2 µM -2% | [6]; at 3.7 µM -2% | [6]; [16] -1% | [6]; at 11.0 µM -3% | [6]; at 33.0 µM 1% | [6]; [17] 17% | [6]; at 50.0 µM 1.95% | [6]; at 100.0 µM 6% | [7]; at 1.2 µM 1% | [7]; at 3.7 µM 4% | [7]; at 11.0 µM 5% | [7]; at 33.0 µM 13% | [7]; at 100.0 µM 28% | [8]; [16] 3% | [8]; [17] 50% | [8]; at 50.0 µM 46.2% | [9]; at 1.2 µM 2% | [9]; at 3.7 µM 2% | [9]; at 11.0 µM 1% | [9]; at 33.0 µM -4% | [9]; at 100.0 µM 0% | [10]; [16] -5% | [10]; [17] 3% | [10]; at 50.0 µM -6.75% | [11]; at 1.2 µM 5% | [11]; at 3.7 µM 23% | [11]; [16] 24% | [12]; at 1.2 µM 1% | [12]; at 3.7 µM 8% | [12]; at 11.0 µM -2% | [12]; at 33.0 µM -4% | [12]; at 100.0 µM 9% | [13]; at 1.2 µM -1% | [13]; at 3.7 µM -1% | [13]; at 11.0 µM -1% | [13]; at 33.0 µM -2% | [13]; at 100.0 µM 21% | [14]; [16] 3% | [14]; [17] 20% | [14]; at 50.0 µM 32.8% | [15]; at 1.2 µM 1% | [15]; at 3.7 µM 1% | [15]; at 11.0 µM 11% | [15]; at 33.0 µM 59%
active: [11]; at 11.0 µM 85% | [11]; at 33.0 µM 94% | [11]; [17] 92% | [11]; at 50.0 µM 93.3% | [11]; at 100.0 µM 94% | [15]; at 100.0 µM 77%
